These results are taken from the supplement of paper PMC7595190.

This assay relates to MV4-11. The assay is described as follows: CellTox Green cytotoxicity fluorescence relative to DMSO vehicle (fold of vehicle RFU); higher = more cell death (loss of membrane integrity), active = 2 or more. The protocol:
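Paediatric AML cell lines (MV4-11, CMK, Kasumi-1; 4x10^4 cells/well, 96-well) treated with single compounds from the Selleckchem apoptosis library at 0.01, 0.1 and 1 µM. Cytotoxicity was read with CellTox Green (RFU, Ex 485/Em 520) at 24, 48 and 72 h and normalised to the 0.1% DMSO vehicle. Normalised RFU >= 2 was taken as a successful, cell-killing treatment.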

Unmarked numbers belong to inactive results.

As to `COc1ccc2c(c1)/C(=C/c1cnc[nH]1)C(=O)N2`, the “CellTox Green cytotoxicity fluorescence” value is, setting by setting: (0.01 µM, 24 h) 0.929; (0.01 µM, 48 h) 0.92; (0.01 µM, 72 h) 0.921; (0.1 µM, 24 h) 0.92; (0.1 µM, 48 h) 0.94; (0.1 µM, 72 h) 0.941. Besides, the “CellTox Green cytotoxicity fluorescence” value is 0.987 (1 µM, 24 h); 1.03 (1 µM, 48 h); 1.05 (1 µM, 72 h).

For the compound `COc1cc([C@@H]2c3cc4c(cc3[C@H](O)[C@H]3COC(=O)[C@@H]23)OCO4)cc(OC)c1OC` [Picropodophyllin], the “CellTox Green cytotoxicity fluorescence” value reads like this: (0.01 µM, 24 h) 0.934; (0.01 µM, 48 h) 0.932; (0.01 µM, 72 h) 0.939; (0.1 µM, 24 h) 0.922; (0.1 µM, 48 h) 0.924; (0.1 µM, 72 h) 0.931. In addition, the “CellTox Green cytotoxicity fluorescence” value is 1.28 (1 µM, 24 h); 2.6 (active) (1 µM, 48 h); 3.18 (active) (1 µM, 72 h).

In the case of `CC[C@H](C)[C@@H]([C@@H](CC(=O)N1CCC[C@H]1[C@H](OC)[C@@H](C)C(=O)N[C@H](C)[C@@H](O)c1ccccc1)OC)N(C)C(=O)[C@@H](NC(=O)[C@@H](NC)C(C)C)C(C)C` [Monomethyl auristatin E], the “CellTox Green cytotoxicity fluorescence” value reads like this: (0.01 µM, 24 h) 1.19; (0.01 µM, 48 h) 2.42 (active); (0.01 µM, 72 h) 2.81 (active); (0.1 µM, 24 h) 1.3; (0.1 µM, 48 h) 2.48 (active); (0.1 µM, 72 h) 2.73 (active). Also, the “CellTox Green cytotoxicity fluorescence” value was 1.58 (1 µM, 24 h); 2.5 (active) (1 µM, 48 h); 2.74 (active) (1 µM, 72 h).

For `COc1cc(C)[nH]c(=O)c1CNC(=O)c1c(C)n([C@H](C)C2CCOCC2)c2ccccc12`, the “CellTox Green cytotoxicity fluorescence” value is, setting by setting: (0.01 µM, 24 h) 0.942; (0.01 µM, 48 h) 0.94; (0.01 µM, 72 h) 0.941; (0.1 µM, 24 h) 0.942; (0.1 µM, 48 h) 0.951; (0.1 µM, 72 h) 0.957. The “CellTox Green cytotoxicity fluorescence” value is, setting by setting: (1 µM, 24 h) 0.942; (1 µM, 48 h) 0.936; (1 µM, 72 h) 0.948.

In the case of `Cn1c(COP(=O)(NCCBr)NCCBr)cnc1[N+](=O)[O-]`, the “CellTox Green cytotoxicity fluorescence” value by setting is: (0.01 µM, 24 h) 0.981; (0.01 µM, 48 h) 0.971; (0.01 µM, 72 h) 0.974; (0.1 µM, 24 h) 0.97; (0.1 µM, 48 h) 0.983; (0.1 µM, 72 h) 1.04. Also, the “CellTox Green cytotoxicity fluorescence” value was 0.97 (1 µM, 24 h); 1.38 (1 µM, 48 h); 2.79 (active) (1 µM, 72 h).
